DT40 TDP1 no CPT – qHTS for Inhibitors of human tyrosyl-DNA phosphodiesterase 1 (TDP1): qHTS in cells in absence of CPT | 420,000 tested, 15% active | Potency, µM (highest dose often 46.2 µM), usual class: inhibitors | DT40 Tdp1-/- hTDP1 cells, no CPT, ATP luminescence, 48 h; also: nearly all actives have a fitted effect of over 55% in size
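DT40 Tdp1-/-;hTDP1 cells, no CPT (DMSO vehicle only), 400 cells/well; compounds pin-transferred; ≥48 hr, 37 °C; CellTiter-Glo 30 min RT dark, luminescence read.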
HT1080NT lethal – kills 2HG-producing HT-1080-NT fibrosarcoma cells; HT-1080-NT fibrosarcoma viability, CellTiter-Glo ATP luminescence, 48 h; Potency, µM (series often up to 46.1 µM), usual class: cytotoxic; 360,000 tested, 1.6% active; AID 686970;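 also: NT is the 2HG producing partner of a matched IDH1 knockdown line; nearly all actives have a fitted effect of over 55% in size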
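Viability by CellTiter-Glo luminescence after 48 h compound exposure at 37C of HT-1080-NT cells (750/well, RPMI, 5% FBS). % activity scaled between DMSO wells and medium-only wells, then curve-fitted and categorized by curve class.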
KB-3-1 tox – kills parental KB-3-1 adenocarcinoma cells | KB-3-1 viability, CellTiter-Glo ATP luminescence, 72 h | Potency, µM (titrated, usually from 46.1 µM), most hits filed as cytotoxic | 400,000 tested, 1.4% active; also: nearly all actives have a fitted effect of over 60% in size
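Parental KB-3-1 adenocarcinoma cells in phenol-red-free DMEM with 10% FBS were pin-treated with compounds at several concentrations, incubated 72 h at 37 °C, and viability read by CellTiter-Glo luminescence; concentration-effect curves were fitted after normalization.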
KB-V1 cytotox – kills drug-selected multidrug resistant KB-V1 cells; KB-V1 MDR cells viability, CellTiter-Glo, 72 h; AID 1347076; 400,000 tested, 3.4% active; Potency, µM (doses to about 46.1 µM), most hits filed as cytotoxic; also: nearly all actives have a fitted effect of over 60% in size
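Cells of the MDR subline KB-V1 are plated, dosed with compound at multiple concentrations, and incubated 72 h at 37 degrees C; CellTiter-Glo is then added and luminescence read after 10 min.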
DT40 TDP1 CPT – DT40-hTDP1 cell growth loss with CPT. chicken DT40 Tdp1-/-;hTDP1 cells + 20 nM CPT, ATP luminescence, 48 h. Potency, µM (doses to about 46.2 µM), hits mostly inhibitors. 420,000 tested, 12% active. AID 686979; also: nearly all actives have a fitted effect of over 55% in size
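Cell growth measured by CellTiter-Glo luminescence after a minimum 48 h, 37 C compound exposure with 20 nM CPT in Tdp1-knockout DT40 cells stably expressing hTDP1, seeded 400/well; qHTS titration format.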
HT1080 IDH1KD tx – kills HT-1080 cells with IDH1 knockdown; HT-1080 IDH1 knockdown viability, ATP luminescence, 48 h; Potency, µM (highest dose often 46.1 µM), most hits filed as cytotoxic; 360,000 tested, 2% active; AID 686971
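Using the IDH1-knockdown HT-1080 line run in the same batch and compound series as the NT line, viability after 48 h at 37 °C was determined by CellTiter-Glo luminescence and expressed as % activity.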
Each line names hits and unclear results; the compound was inactive in the other large screens. An excerpt weighted towards active compounds, which were near 19% of everything screened. Calls follow the shape of the dose curve; as a rule, active = well fitted curve in the direction sought with a large enough effect; inconclusive = small, poorly fitted or top-dose-only effect, or another doubt; inactive = no such curve, though single readings can be large; an effect the other way counts as inactive or inconclusive.

Cc1cccc(NC(=O)c2nc[nH]c2C(=O)N(C)Cc2ccccc2)c1	DT40 TDP1 no CPT inconclusive, KB-V1 cytotox inconclusive, DT40 TDP1 CPT inconclusive
O=C(CSc1nc2cc(Cl)ccc2s1)N1CCCc2ccccc21	DT40 TDP1 no CPT 14µM, KB-V1 cytotox inconclusive, DT40 TDP1 CPT inconclusive
CC1CN(c2ccc(Cl)cc2[N+](=O)[O-])CCN1S(C)(=O)=O (stereo not given)	DT40 TDP1 no CPT inconclusive, KB-V1 cytotox inconclusive
Cc1cccc(N2CCN(S(=O)(=O)c3ccc4c(c3)CCC(=O)N4)CC2C)c1 (stereo not given)	KB-V1 cytotox 15µM
Cc1ccc(NC(=O)c2cc(=O)c3ccccc3o2)cc1S(=O)(=O)N1CCOCC1	DT40 TDP1 no CPT 12µM, KB-V1 cytotox 16µM, DT40 TDP1 CPT 18µM
CN(C)c1ccc(CNn2cnnc2SCC(=O)NC(C)(C)C)cc1	none
CCCc1nnc(NC(=O)CCC(=O)N2CCN(Cc3ccc(Cl)cc3)CC2)s1	DT40 TDP1 no CPT inconclusive, KB-V1 cytotox inconclusive, DT40 TDP1 CPT 16µM
COc1ccc(OCC(=O)Nc2ccc(S(=O)(=O)N3CCCCC3)cc2)cc1	none
O=C(NC(=S)Nc1nc2c(ccc3ccccc32)s1)c1cccs1	DT40 TDP1 no CPT 14.6µM, KB-V1 cytotox inconclusive, DT40 TDP1 CPT inconclusive
COc1ccccc1C(=O)NC(=O)CSc1nnc(C)s1	none
Cc1ccc(-n2c(C)n[nH]c2=S)cc1C	none
COc1cc(/C=C2/SC(=S)N(Cc3ccccc3)C2=O)ccc1OS(C)(=O)=O	DT40 TDP1 no CPT inconclusive, KB-3-1 tox inconclusive, KB-V1 cytotox inconclusive, DT40 TDP1 CPT inconclusive
O=C(Oc1ccc(N(Cc2cccs2)C2=NS(=O)(=O)c3ccccc32)cc1)c1ccc(Cl)cc1	DT40 TDP1 no CPT 18.4µM, DT40 TDP1 CPT inconclusive
COC(=O)[C@]12CCCCC=C1N(Cc1cccc3ccccc13)C(=O)[C@H](CC(=O)N1CCN(C(=O)c3ccco3)CC1)C2	DT40 TDP1 no CPT inconclusive, HT1080NT lethal inconclusive, DT40 TDP1 CPT inconclusive, HT1080 IDH1KD tx inconclusive
COc1ccc(NC(=O)c2cc([N+](=O)[O-])ccc2N2CCCCC2)cc1	DT40 TDP1 no CPT 21µM, KB-3-1 tox inconclusive, KB-V1 cytotox inconclusive, DT40 TDP1 CPT 21µM
Oc1ccc(CNc2ccccc2)c2cccnc12	DT40 TDP1 no CPT 2.6µM, HT1080NT lethal 5.8µM, KB-3-1 tox inconclusive, DT40 TDP1 CPT 3.7µM, HT1080 IDH1KD tx inconclusive
CC(C)CC1C(=O)N(Cc2cn(CCC3OCCCO3)nn2)CCS(=O)(=O)N1Cc1ccc(-c2cccc(N(C)C)c2)cc1 (stereo not given)	none
O=C(COc1ccccc1F)Nc1ccc2nc(SCC(=O)N3CCOCC3)sc2c1	DT40 TDP1 no CPT 12µM, DT40 TDP1 CPT 18µM (no result: HT1080NT lethal, KB-3-1 tox, KB-V1 cytotox, HT1080 IDH1KD tx)
Brc1ccc(CSc2nnc(-c3ccccn3)n2Cc2ccco2)cc1	DT40 TDP1 no CPT 8.2µM, HT1080NT lethal inconclusive, KB-V1 cytotox 7.3µM, DT40 TDP1 CPT 15µM, HT1080 IDH1KD tx 11µM
O=C1C2C3C=CC(C3)C2C(=O)N1c1ccc2c(c1)CCC2 (stereo not given)	KB-V1 cytotox 18µM
O=C(O)C(=O)Nc1cccc(-c2nn[nH]n2)c1	none (no result: HT1080NT lethal, KB-3-1 tox, KB-V1 cytotox, HT1080 IDH1KD tx)
C=CCN(CC=C)C(=O)Nc1cc(Cl)ccc1OC	KB-V1 cytotox 15µM
Cc1cc2ccccc2c[n+]1C	KB-3-1 tox inconclusive (no result: HT1080NT lethal, HT1080 IDH1KD tx)
CC(=O)Nc1cc(-c2cccc(F)c2)cn2c(-c3ccc(F)cc3)cnc12	DT40 TDP1 no CPT 23µM, HT1080NT lethal inconclusive, DT40 TDP1 CPT inconclusive
CC(=O)Nc1ccccc1OCC(O)CS(=O)(=O)c1ccc(C(F)(F)F)cn1 (stereo not given)	DT40 TDP1 no CPT inconclusive, DT40 TDP1 CPT inconclusive
CC(=NNC(=S)N1CC2CCC(CC2)C1)c1cccc(C)n1	DT40 TDP1 no CPT 0.021µM, KB-3-1 tox inconclusive, KB-V1 cytotox inconclusive, DT40 TDP1 CPT 0.01µM, HT1080 IDH1KD tx inconclusive
Cc1ccc(N2CC(O)Cn3c2nc2c3c(=O)[nH]c(=O)n2C)cc1 (stereo not given)	KB-V1 cytotox inconclusive

Screening data: PubChem, National Center for Advancing Translational Sciences (NCATS)
